Each structure is given as a SMILES string. “And” between values parts separate entries of the source, which are not always exact repeats. Equal values may be shown once. Results filed as inconclusive are left out. Entries that show only a call come without a potency. The source made the active and inactive calls. The call rests on the fitted dose curve; in most records, active means well fitted activation curve with a large enough effect in the repeat runs; inconclusive means weak or mixed curves; inactive means flat fitted curve, though single readings scatter.
Potency means the concentration at half of the fitted maximal effect.

This experiment in a line: qHTS assay for small molecule agonists of the antioxidant response element (ARE) signaling pathway measured by Nrf2-dependant transcriptional activity (AID 720636). The settings on record: ARE-luc HepG2, Nrf2 luciferase reporter, 16 h; series mostly up to 92.4 µM. The text has this:
National Center for Advancing Translational Sciences [NCATS] NIH Chemical Genomics Center [NCGC] U.S. Environmental Protection Agency [EPA] National Institutes of Environmental Health Sciences [NIEHS] National Toxicology Program [NTP] Assay Overview: The antioxidant response element (ARE) signaling pathway plays an important role in the cellular anti-oxidant defense. Exposure to stressors which are exogenous like ionizing radiations, chemicals, U-V light, and endogenous like cell signaling, metabolic processes or inflammation, reactive oxygen species (ROS), can induce oxidative stress in the cells. Oxidative stress has been implicated in the pathogenesis of a variety of diseases ranging from cancer to neurodegeneration. ARE-luc HepG2 cell line (Simmons et al., Current Chemical Genomics, 5:1-12, 2011) has been used for identifying the chemicals that induce oxidative stress. The cell line has an Nrf2-responsive luciferase reporter gene that has been engineered to measure Nrf2-dependant transcriptional activity.
Assay Protocol Summary: For measuring ARE induction; 2,000 ARE-luc HepG2 cells in 5 uL of assay medium containing 1% dialyzed FBS per well were dispensed into white wall/solid bottom 1536-well plates using a Flying Reagent Dispenser (FRD) (Aurora Discovery). The assay plates were incubated for 6 hr at 37 C to allow cell attachment to the well bottom, followed by the transfer of 23 nL compound or DMSO vehicle by a pin tool (Kalypsys). The plates were incubated for 16 hr at 37 C and 5% CO2, followed by the addition of 5 uL of ONE-GloTM luciferase reagent (Promega) into each well using FRD. After 30 min room temperature incubation, plates were read on a ViewLux plate reader (PerkinElmer).
For the compound `CC(C)O`, the Potency result was “inactive”.

Regarding `O=P(O)(O)O`, the Potency entry is “inactive”.

With `Cc1ncc[nH]1`, the Potency result was “inactive”.

For the compound `CCCCC(CC)COS(=O)(=O)O` (stereo not given), the Potency result is “inactive”.

Consider `Oc1cccc(O)c1O`, for which the Potency result was “inactive”.

Consider `C[C@H](CCC(=O)O)[C@H]1CC[C@H]2[C@@H]3[C@H](O)C[C@@H]4C[C@H](O)CC[C@]4(C)[C@H]3C[C@H](O)[C@]12C`, for which the Potency entry was “inactive”.

Turning to `Nc1ncnc2c1ncn2[C@H]1CC[C@@H](CO)O1`, the Potency result is “inactive”.

As for `CC(C)(C)CC(C)(C)c1ccc(OCCO)cc1`, the Potency entry is “inactive”.

On to `O.O.O.O.O.O.O.O=S(=O)([O-])[O-].[Co+2]`, for which the Potency result was “inactive”.

Consider `ClC(Cl)Cl`, for which the Potency result is “inactive”.

In the case of `C[C@H](CCC(=O)O)[C@H]1CC[C@H]2[C@@H]3CC[C@@H]4C[C@H](O)CC[C@]4(C)[C@H]3C[C@H](O)[C@]12C`, the Potency entry was “inactive”.

Regarding `CCCCO`, the Potency entry was “inactive”.

Take `C=C(C)C1CC=C(C)CC1` (stereo not given): the Potency result was “inactive”.

Turning to `Nc1nccs1`, the Potency entry is “inactive”.

On to `OCC(O)CO`, for which the Potency result was “inactive”.

On to `NCCN`, for which the Potency result was “inactive”.

Regarding `O=c1n(CC2CO2)c(=O)n(CC2CO2)c(=O)n1CC1CO1` (stereo not given), the Potency was 59.6 µM (active) and 61.1 µM (active).

On to `CC(C)CCC[C@@H](C)[C@H]1CC[C@H]2[C@@H]3CC=C4C[C@@H](O)CC[C@]4(C)[C@H]3CC[C@]12C`, for which the Potency result was “inactive”.

Consider `C=C1C(CCl)(CCl)C2(Cl)C(Cl)C(Cl)C1(Cl)C2(Cl)Cl` (stereo not given), for which the Potency was 66.8 µM (active).

`OCc1ccccc1`: the Potency entry was “inactive”.

For the compound `OCl`, the Potency result is “inactive”.

With `CCOC(C)OCC`, the Potency entry is “inactive”.

Consider `C[C@H]1O[C@@H](O[C@H]2[C@@H](O)C[C@H](O[C@H]3[C@@H](O)C[C@H](O[C@H]4CC[C@@]5(C)[C@H](CC[C@@H]6[C@@H]5C[C@@H](O)[C@]5(C)[C@@H](C7=CC(=O)OC7)CC[C@]65O)C4)O[C@@H]3C)O[C@@H]2C)C[C@H](O)[C@@H]1O`, for which the Potency result was “inactive”.

As to `C/C=C/C=C/C(=O)O`, the Potency entry was “inactive”.

On to `CO/N=C(/C(=O)N[C@@H]1C(=O)N2C(C(=O)O)=C(COC(N)=O)CS[C@H]12)c1ccco1`, for which the Potency entry was “inactive”.

For the compound `CC1=CCC2CC1C2(C)C` (stereo not given), the Potency entry is “inactive”.

Regarding `CC1=CC(=O)NS(=O)(=O)O1`, the Potency result is “inactive”.

Consider `OC[C@H]1O[C@@H]2O[C@H]3[C@H](O)[C@@H](O)[C@@H](O[C@H]4[C@H](O)[C@@H](O)[C@@H](O[C@H]5[C@H](O)[C@@H](O)[C@@H](O[C@H]6[C@H](O)[C@@H](O)[C@@H](O[C@H]7[C@H](O)[C@@H](O)[C@@H](O[C@H]1[C@H](O)[C@H]2O)O[C@@H]7CO)O[C@@H]6CO)O[C@@H]5CO)O[C@@H]4CO)O[C@@H]3CO`, for which the Potency entry was “inactive”.

Consider `Cc1ccc(S(=O)(=O)O)cc1C`, for which the Potency result is “inactive”.

Consider `NC(N)=O`, for which the Potency entry is “inactive”.

For `CN(CCO)CC(O)Cn1cnc2c1c(=O)n(C)c(=O)n2C` (stereo not given) (tested in a mixture with another compound), the Potency result was “inactive”.

On to `N[C@@H](Cc1cc(I)c(Oc2ccc(O)c(I)c2)c(I)c1)C(=O)O`, for which the Potency result is “inactive”.

Turning to `COC(=O)c1ccccc1O`, the Potency result is “inactive”.

Turning to `CC[C@H]1OC(=O)[C@H](C)[C@@H](O[C@H]2C[C@@](C)(OC)[C@@H](O)[C@H](C)O2)[C@H](C)[C@@H](O[C@@H]2O[C@H](C)C[C@H](N(C)C)[C@H]2O)[C@](C)(O)C[C@@H](C)CN(C)[C@H](C)[C@@H](O)[C@]1(C)O`, the Potency result is “inactive”.

Take `C[Si](C)(C)O[Si](C)(C)C`: the Potency entry is “inactive”.

Regarding `CO`, the Potency entry was “inactive”.

As for `Cc1ccc(S(=O)(=O)NCl)cc1`, the Potency entry was “inactive”.

Regarding `CCCCC`, the Potency entry is “inactive”.

As to `OC[C@H]1O[C@@](CO)(O[C@H]2O[C@H](CO)[C@@H](O)[C@H](O)[C@H]2O)[C@@H](O)[C@@H]1O`, the Potency result was “inactive”.

As to `CCCCCCCCCCCCCCCCCC(=O)OC[C@@H](O)[C@H]1OC[C@H](O)[C@H]1O`, the Potency entry was “inactive”.
